The results in this text go back to PubChem BioAssay.

The source made the active and inactive calls.

The subject of test [1] is Plasmodium falciparum Sir2 (PF13_0152, Sir2A). The test is described as follows: Plasmodium falciparum Sir2A binding compounds – biochemical, small-molecule microarray, 635 nm fluorescence, primary screen (AID 1098).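 Further: score merges spot fluorescence intensity with its signal-to-noise ratio.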 Conditions: fluorescence 635 nm, higher = more signal.
Test [2] in a line: probe aDKK1 binding to arrayed compounds – biochemical, biotinylated probe, 635/667 nm fluorescence, primary screen (AID 1099).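 Further: score merges 667nm spot fluorescence with signal to noise across triplicate slides.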 Conditions: small-molecule microarray, higher = more signal.
Test [3] in a line: probe aCHRDL2 binding to arrayed compounds – biochemical, biotinylated probe, 635/667 nm fluorescence, primary screen (AID 1100). Conditions: small-molecule microarray, higher = more signal.
Test [4] in a line: change in splice reporter luminescence, either direction, cell-based, HEK293, spliceosome inhibition project, primary screen (AID 1101).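 Further: HEK293 cells carrying a splicing-competent luciferase reporter gene; test concentration not given here.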 Conditions: HEK293 splicing luciferase reporter, 24 h, higher = more signal, called active from +8 up or from −8 down.
Test [5] addresses Fibroblast growth factor 10 (Homo sapiens) (UniProt O15520). The test is described as follows: compounds binding fibroblast growth factor 10 – biochemical, small-molecule microarray, 635 nm fluorescence, primary screen (AID 1102). Conditions: FGF10 binding, fluorescence 635 nm, higher = more signal.
In test [6] the test system is glycogen synthase kinase-3 (GSK3A per assay name; protocol says GSK3B). Kind of test: compounds binding glycogen synthase kinase-3 – biochemical, small-molecule microarray, 635 nm fluorescence, GSK3A, primary screen (AID 1103). Further: the record names both GSK3A and GSK3B. Conditions: fluorescence 635 nm, higher = more signal.
Test [7] addresses Epidermal growth factor receptor (Homo sapiens) (UniProt P00533). Kind of test: compounds binding epidermal growth factor receptor – biochemical, small-molecule microarray, 635 nm fluorescence, primary screen (AID 1104).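 Further: score merges 667 nm emission intensity with spot signal to noise over triplicate slides.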 Conditions: EGFR binding, higher = more signal.
Test [8] has as its target Follistatin-related protein 3 (Homo sapiens) (UniProt O95633). Kind of test: compounds binding follistatin-related protein 3 – biochemical, small-molecule microarray, 635 nm fluorescence, primary screen (AID 1105).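 Further: score merges emission near 667 nm and signal to noise per printed spot across three slides.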 Conditions: FSTL3 binding, higher = more signal.
Test [9] has as its target Dickkopf-related protein 1 (Homo sapiens) (UniProt O94907). The test is described as follows: small molecules binding DKK1 protein – biochemical, small-molecule microarray, 635 nm fluorescence scan, primary screen (AID 1106).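 Further: score merges emission near 667 nm with signal to noise over three replicate slides.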 Conditions: higher = more signal.
Test [10] has as its system Inhibin beta A chain (activin A). The test is described as follows: small molecules binding activin A – biochemical, small-molecule microarray, 635 nm fluorescence scan, primary screen (AID 1107).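 Further: mouse activin A protein probed at 4.33 µg/mL on printed slides; score merges bound-protein fluorescence near 667 nm with spot signal-to-noise.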 Conditions: INHBA, higher = more signal.
The test system of test [11] is Human papillomavirus type 1a protein E7 (residues 44-93). Kind of test: small molecules binding HPV E7 44-93 – biochemical, small-molecule microarray, residues 44-93, 635 nm fluorescence, primary screen (AID 1108).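 Further: E7 fragment applied at 1 µg/mL in TBST for 1 h at 4 C; score combines spot fluorescence with its signal to noise ratio.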 Conditions: fluorescence 635 nm, higher = more signal.
Test [12] can be described thus: hepatitis C replication reporter changes, two-sided – Huh7 cells, luciferase reporter, HCV replication inhibitor project, primary screen (AID 1109).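 Further: huh7 hepatoma cells harbouring a luciferase neomycin HCV replicon reporter; luciferase luminescence as measure of HCV replicon replication; test concentration not given here.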 Conditions: Huh7 HCV replicon luciferase reporter, 48 h; higher = more signal. For orientation: In a reporter assay the amount or activity of a reporter protein is the signal.
Test [13] has as its target Left-right determination factor 2 (Homo sapiens) (UniProt O00292). Kind of test: small molecules binding LEFTY2 protein – biochemical, small-molecule microarray, 635 nm fluorescence scan, primary screen (AID 1110). Conditions: higher = more signal.
The target in test [14] is Calmodulin-1 (Homo sapiens) (UniProt P0DP23). The test is described as follows: small molecules binding calmodulin-1 with EGTA – biochemical, small-molecule microarray, Cy5-labelled CALM1, profiling panel (AID 1111).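 Further: labelled calmodulin applied in Tris saline Tween buffer holding calcium plus EGTA and DTT.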 Conditions: Cy5-CALM1 binding fluorescence, higher = more signal.
Test [15] shares this target. Kind of test: small molecules binding Ca-loaded calmodulin-1 – biochemical, small-molecule microarray, Cy5-labelled CALM1, plus calcium, artefact control for SMM control-protein annotation, profiling panel (AID 1112).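 Further: score merges spot fluorescence with signal to noise from triplicate slides.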 Conditions: Cy5-CALM1 binding fluorescence, higher = more signal.
Test [16] can be described thus: probe aWnt5a binding to arrayed compounds – biochemical, biotinylated probe, 635/667 nm fluorescence, primary screen (AID 1113).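 Further: score merges 667 nm fluorescence intensity with signal-to-noise per printed feature.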 Conditions: small-molecule microarray, higher = more signal.
Test [17] can be described thus: probe aShh binding to arrayed compounds – biochemical, biotinylated probe, 635/667 nm fluorescence, primary screen (AID 1114).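 Further: probe is biotin-labelled aShh protein from a stem cell growth factor screen; measures binding of labelled protein to compounds printed on the slide; score merges feature fluorescence at 667 nm with signal-to-noise.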 Conditions: small-molecule microarray, higher = more signal.
The nature of test [18]: probe aNog binding to arrayed compounds – biochemical, biotinylated probe, 635/667 nm fluorescence, primary screen (AID 1115).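 Further: probe is biotinylated aNog protein used at 0.15 µg/mL for 1 h at 4 C; z-score combines 667 nm fluorescence of each spot with its signal to noise.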 Conditions: small-molecule microarray, higher = more signal.
Test [19] has as its target Torsin-1A-interacting protein 1 (Homo sapiens) (UniProt Q5JTV8). The test is described as follows: compound microarray binding of lysate hLAP1 – cell lysate, small-molecule microarray, COS7 lysate, 635/667 nm fluorescence, primary screen (AID 1116). Conditions: 635 nm fluorescence, higher = more signal.
Test [20] addresses Alpha-bungarotoxin (Bungarus multicinctus) (UniProt P60615). Kind of test: compounds binding labelled alpha-BTX control protein – biochemical, small-molecule microarray, Alexa647 label, 635/667 nm fluorescence, artefact control for SMM control protein annotation, profiling panel (AID 1117). Conditions: alpha-BTX-A647 binding fluorescence, higher = more signal.

Chain of Epidermal growth factor receptor (Homo sapiens) (P00533 whole entry, looked up): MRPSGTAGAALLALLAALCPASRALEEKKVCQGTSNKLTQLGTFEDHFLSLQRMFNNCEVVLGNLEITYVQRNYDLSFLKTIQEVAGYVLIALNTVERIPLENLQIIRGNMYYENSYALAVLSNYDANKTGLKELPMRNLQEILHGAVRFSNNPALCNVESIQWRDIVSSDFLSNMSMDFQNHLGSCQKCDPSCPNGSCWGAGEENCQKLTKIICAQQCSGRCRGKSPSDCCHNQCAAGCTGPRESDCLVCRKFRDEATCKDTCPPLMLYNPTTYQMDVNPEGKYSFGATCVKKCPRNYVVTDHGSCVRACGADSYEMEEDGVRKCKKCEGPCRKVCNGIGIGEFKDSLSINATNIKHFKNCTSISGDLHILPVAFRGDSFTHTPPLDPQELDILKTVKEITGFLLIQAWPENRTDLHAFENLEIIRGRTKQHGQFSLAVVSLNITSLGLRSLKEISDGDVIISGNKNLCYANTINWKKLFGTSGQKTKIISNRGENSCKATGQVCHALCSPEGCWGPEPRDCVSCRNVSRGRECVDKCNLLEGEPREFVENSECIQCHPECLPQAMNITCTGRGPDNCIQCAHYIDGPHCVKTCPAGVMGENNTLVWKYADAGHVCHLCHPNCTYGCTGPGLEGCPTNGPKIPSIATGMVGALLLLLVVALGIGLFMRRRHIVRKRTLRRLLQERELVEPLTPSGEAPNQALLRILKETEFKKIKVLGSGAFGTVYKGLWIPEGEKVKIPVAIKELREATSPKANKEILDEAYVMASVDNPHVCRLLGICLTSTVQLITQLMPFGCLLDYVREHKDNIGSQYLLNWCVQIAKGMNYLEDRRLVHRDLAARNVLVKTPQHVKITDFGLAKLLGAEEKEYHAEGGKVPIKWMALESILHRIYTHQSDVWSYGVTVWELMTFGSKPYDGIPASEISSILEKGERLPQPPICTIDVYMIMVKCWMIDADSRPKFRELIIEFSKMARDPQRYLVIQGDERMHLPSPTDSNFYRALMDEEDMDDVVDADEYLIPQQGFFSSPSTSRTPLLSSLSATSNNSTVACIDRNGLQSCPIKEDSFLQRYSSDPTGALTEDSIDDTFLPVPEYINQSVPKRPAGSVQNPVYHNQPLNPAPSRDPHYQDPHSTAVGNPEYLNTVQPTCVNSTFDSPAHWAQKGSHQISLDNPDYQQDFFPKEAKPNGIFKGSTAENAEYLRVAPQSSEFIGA
Chain of Follistatin-related protein 3 (Homo sapiens) (O95633 whole entry, looked up): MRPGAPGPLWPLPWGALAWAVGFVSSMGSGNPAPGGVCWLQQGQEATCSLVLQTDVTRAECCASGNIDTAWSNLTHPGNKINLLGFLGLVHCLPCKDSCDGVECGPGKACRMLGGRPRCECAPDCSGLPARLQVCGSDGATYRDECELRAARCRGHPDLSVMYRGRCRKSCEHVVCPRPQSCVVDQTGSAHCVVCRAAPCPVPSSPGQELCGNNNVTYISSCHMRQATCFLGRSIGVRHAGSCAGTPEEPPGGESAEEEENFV
Chain of Fibroblast growth factor 10 (Homo sapiens) (O15520 whole entry, looked up): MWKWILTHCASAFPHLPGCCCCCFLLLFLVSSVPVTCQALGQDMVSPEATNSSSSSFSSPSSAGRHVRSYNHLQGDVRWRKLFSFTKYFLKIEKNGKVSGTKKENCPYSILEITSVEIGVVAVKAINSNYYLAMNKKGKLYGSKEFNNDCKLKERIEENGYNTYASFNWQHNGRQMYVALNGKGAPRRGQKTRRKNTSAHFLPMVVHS
Chain of Alpha-bungarotoxin (Bungarus multicinctus) (P60615 whole entry, looked up): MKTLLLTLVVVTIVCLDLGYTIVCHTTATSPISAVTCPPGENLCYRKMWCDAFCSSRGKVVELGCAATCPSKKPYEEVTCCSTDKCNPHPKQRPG
Chain of Dickkopf-related protein 1 (Homo sapiens) (O94907 whole entry, looked up): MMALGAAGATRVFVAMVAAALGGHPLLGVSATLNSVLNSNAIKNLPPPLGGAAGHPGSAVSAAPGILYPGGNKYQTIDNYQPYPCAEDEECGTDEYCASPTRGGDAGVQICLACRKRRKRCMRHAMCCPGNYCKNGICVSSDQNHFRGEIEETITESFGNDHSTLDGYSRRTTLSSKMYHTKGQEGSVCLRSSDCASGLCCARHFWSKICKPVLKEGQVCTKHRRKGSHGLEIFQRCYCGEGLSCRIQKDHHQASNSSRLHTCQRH
Chain of Left-right determination factor 2 (Homo sapiens) (O00292 whole entry, looked up): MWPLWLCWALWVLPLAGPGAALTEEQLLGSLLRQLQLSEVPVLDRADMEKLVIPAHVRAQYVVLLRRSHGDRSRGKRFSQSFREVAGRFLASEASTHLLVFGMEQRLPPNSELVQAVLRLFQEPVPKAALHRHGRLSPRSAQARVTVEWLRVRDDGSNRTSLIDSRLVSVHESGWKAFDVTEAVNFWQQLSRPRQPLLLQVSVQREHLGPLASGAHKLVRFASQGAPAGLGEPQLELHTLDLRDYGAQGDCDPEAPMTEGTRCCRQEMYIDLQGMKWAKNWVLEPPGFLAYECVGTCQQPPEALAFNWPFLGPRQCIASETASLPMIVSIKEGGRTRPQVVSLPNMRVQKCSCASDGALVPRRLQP
Chain of Torsin-1A-interacting protein 1 (Homo sapiens) (Q5JTV8 whole entry, looked up): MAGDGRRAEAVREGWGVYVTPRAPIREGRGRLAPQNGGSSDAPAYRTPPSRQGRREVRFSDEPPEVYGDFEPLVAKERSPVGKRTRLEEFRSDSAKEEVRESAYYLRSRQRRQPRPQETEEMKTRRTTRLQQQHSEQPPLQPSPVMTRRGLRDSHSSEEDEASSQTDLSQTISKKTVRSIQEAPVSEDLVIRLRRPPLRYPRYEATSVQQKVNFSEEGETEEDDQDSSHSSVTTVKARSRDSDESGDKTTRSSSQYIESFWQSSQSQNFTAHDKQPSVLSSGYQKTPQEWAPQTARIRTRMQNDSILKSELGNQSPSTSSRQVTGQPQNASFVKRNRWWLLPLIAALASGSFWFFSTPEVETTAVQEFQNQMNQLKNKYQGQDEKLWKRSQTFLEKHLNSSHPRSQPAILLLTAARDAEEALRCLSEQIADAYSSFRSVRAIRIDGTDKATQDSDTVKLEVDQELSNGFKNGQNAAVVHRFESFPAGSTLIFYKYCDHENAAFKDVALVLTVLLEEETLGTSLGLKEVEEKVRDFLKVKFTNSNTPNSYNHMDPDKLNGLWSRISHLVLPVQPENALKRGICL

For `CC(C)C[C@@H]1NC(=O)[C@@]23C(=O)N[C@@H](Cc4ccccc4)C2[C@H](C)[C@@]2(C)O[C@H]2C3/C=C/CC/C=C/CNC(=O)[C@@H](C)NC1=O` (stereo not given in full), the composite z-score was 0.624 in [1]; -0.246 in test [2]; -0.722 in test [3]; 1.39 in test [5]; 0.374 in test [6]; 0.732 in test [7]. The composite z-score in test [8] is 1.07; in test [9] it was 0.81; in [10], 1.29; in test [11], -0.211; in test [13], 0.575; in test [14] it was -0.643. Further, the composite z-score was -1.39 in test [15]; -0.154 in test [16]; -0.229 in test [17]; 0.117 in test [18]; -0.152 in [19]; -0.195 in [20]. Further, the z-score in [4] is -0.585 (inactive); in [12] it was 0.42.

In the case of `CC(C)NC(=O)[C@@H]1c2ccccc2C(=O)N(Cc2cc(F)cc(C(F)(F)F)c2)[C@H]1c1ccc(CO)cc1`, the composite z-score in test [1] is 1.51; in [2], 0.478; in test [3], 0.94; in test [5], -0.535; in test [6] it was -0.825; in test [7], -0.979. Further, the composite z-score in test [8] was -1.17; in [9] it was -0.833; in test [10] it was -0.476; in test [11] it was 0.719; in test [13], -0.556; in [14], 0.343. For the same compound, the composite z-score in test [15] was 0.916; in [16] it was -0.25; in test [17], -0.321; in [18] it was 0.27; in test [19] it was 0.0026; in [20], -0.948. The values for the z-score in test [4] and in test [12] were -1.05 (inactive) and 0.32, respectively.

For `CCN(CC)c1ccc(N2CC=CC34O[C@@H]5C=CCOC(=O)[C@@H]5[C@H]3C(=O)N(C(CO)C(C)C)[C@@H]4C2=O)cc1` (stereo not given in full), the composite z-score in test [1] was -0.0952; in test [2], -0.239; in test [3], -0.202; in [5], -0.608; in test [6] it was -0.142; in [7] it was -1.01. Moreover, the composite z-score was -0.586 in test [8]; 0.0041 in test [9]; 0.761 in test [10]; -0.825 in [11]; -0.827 in test [13]; -0.647 in test [14]. Moreover, the composite z-score in [15] is -0.752; in test [16], -0.129; in test [17], -0.0626; in test [18] it was -0.481; in test [19], -0.257; in test [20], -0.274. Further, the z-score in [4] is -0.133 (inactive); in [12], -0.496.

On to `CCCCC(=C=CC[C@@H](O)c1ccc(OCCO)cc1)C[C@@H](O)c1cc(Cl)cc(Cl)c1O`, for which the composite z-score is 0.157 in test [1]; 0.279 in test [2]; 0.577 in test [3]; 0.697 in test [5]; -0.167 in [6]; -0.723 in test [7]. The composite z-score in [8] was -0.0492; in test [9], -0.344; in [10] it was 0.588; in test [11], -0.258; in test [13], -0.0836; in test [14], 0.863. Moreover, the composite z-score was 0.83 in test [15]; -0.124 in test [16]; -0.221 in [17]; 0.342 in test [18]; 0.497 in test [19]; 0.166 in test [20]. Moreover, the z-score in test [4] is -2 (inactive); in test [12] it was -1.99.

Turning to `CCN(CC)c1ccc(N2CC=CC34O[C@@H]5C=CCOC(=O)[C@@H]5[C@H]3C(=O)N(C(C)CO)[C@@H]4C2=O)cc1` (stereo not given in full), the composite z-score in test [1] is -0.928; in [2], 0.0831; in test [3] it was 0.495; in test [5] it was -0.749; in test [6] it was -2.21; in test [7] it was -1.5. Besides, the composite z-score is -1.5 in test [8]; -1.01 in test [9]; 0.509 in test [10]; -1.09 in test [11]; -1.21 in [13]; -1.1 in test [14]. The composite z-score in [15] was -0.201; in test [16], -0.154; in test [17] it was -0.153; in [18], 0.166; in test [19], -0.438; in test [20] it was 0.0517. The z-score is -0.405 (inactive) in [4] and -0.533 in test [12].
